High-throughput results: PubChem, The Scripps Research Institute Molecular Screening Center
hgDAF12 agonist = agonists of H. glycines DAF-12 nuclear receptor. actives 1.8% (n = 370,000). activation, % at 6.8 µM. HEK293 GAL4-hgDAF12 UAS-luciferase reporter, agonist luminescence; normalized to butyrate control. AID 687014;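 active = activation above a cutoff set at the mean of all screened compounds plus 3 SD, cut at about 10% in these data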;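 note: 0% = DMSO wells and 100% = sodium butyrate wells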
DAX1 StAR inh = inhibitors of DAX1 repression of SF-1 activated StAR promoter | HEK293T StAR-luciferase reporter, SF-1/DAX-1 repression relief | inhibition, % at 6.8 µM | actives 1.1% (n = 370,000);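 active = inhibition above the mean over all tested compounds plus 3 SD, cut at about 3.6% in these data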;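 note: 0% = DAX-1 cells with DMSO and 100% = cells lacking DAX-1 with DMSO; higher inhibition means more luminescence from relief of DAX-1 repression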
hcDAF12 agonist = activates DAF-12 receptor from parasite H. contortus; actives 1.4% (n = 370,000); activation, % at 6.8 µM; HEK293 hcDAF-12 lit1-tk-luc reporter, luminescence; 0% DMSO, 100% Δ7-dafachronic acid;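 active = activation above the mean of all tested compounds plus 3 SD, cut at about 5.5% in these data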;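 note: 100% = response to 3 µM Δ7-dafachronic acid high control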
SMARCA2 activ = activators of SMARCA2 function | MG213 cells, MMTV-luciferase reporter, dexamethasone, overnight | activation, % at 9.1 µM | actives 1% (n = 370,000); in the data active = activation above about 7.8%;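 note: 0% = vehicle wells and 100% = reference activator wells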
ssDAF12 agonist = activators of S. stercoralis DAF-12 nuclear receptor | HEK293 ssDAF-12/GRIP1 lit1-tk-luc reporter, luminescence; % of 3 µM dafachronic acid response | activation, % at 6.8 µM | actives 1% (n = 370,000) | AID 652126;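 active = activation above the mean over all tested compounds plus 3 SD, cut at about 0.9% in these data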;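 note: 0% = DMSO-only wells and 100% = 3 µM delta7-dafachronic acid wells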
DAX1 conf = NR0B1 (human) inhibition, confirmation. actives 87% (n = 2,400). HEK293T StAR-promoter luciferase reporter, SF-1/DAX-1 repression. inhibition, % at 6.8 µM. shares compounds with DAX1 StAR inh;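 active = inhibition above the average of every tested compound plus 3 SD, cut at about 3.8% in these data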;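 note: 0% = DAX-1 cells with DMSO and 100% = no DAX-1 control cells with DMSO; active compounds raise luminescence by relieving repression of the StAR reporter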
Target sequence (P51843 whole entry, looked up): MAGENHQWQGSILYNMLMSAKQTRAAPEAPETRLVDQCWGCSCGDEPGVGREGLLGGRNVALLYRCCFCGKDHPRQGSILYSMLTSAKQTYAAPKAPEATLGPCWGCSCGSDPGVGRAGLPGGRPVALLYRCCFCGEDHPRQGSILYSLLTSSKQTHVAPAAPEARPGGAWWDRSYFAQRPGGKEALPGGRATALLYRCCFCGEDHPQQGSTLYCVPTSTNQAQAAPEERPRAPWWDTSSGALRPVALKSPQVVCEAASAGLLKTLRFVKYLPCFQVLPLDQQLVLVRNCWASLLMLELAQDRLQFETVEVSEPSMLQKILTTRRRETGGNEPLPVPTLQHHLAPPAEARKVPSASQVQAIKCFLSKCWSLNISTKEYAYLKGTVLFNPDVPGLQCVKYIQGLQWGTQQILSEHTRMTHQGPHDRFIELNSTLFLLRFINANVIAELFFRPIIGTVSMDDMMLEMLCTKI
SF1 mutant ctr = counter-screen for DAX1 inhibitors: nonselective inhibitors with SF-1 AF2 mutant; shares compounds with DAX1 StAR inh; HEK293 StAR-luciferase, luminescence; inhibition, % at 6.8 µM; actives 78% (n = 2,400); AID 652136;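 active = inhibition above the mean of all tested compounds plus 3 SD, cut at about 3% in these data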;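 note: 0% = DAX-1 transfected cells with DMSO and 100% = cells without DAX-1 with DMSO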
* marks the source's active call; other numbers are inactive results; . = not tested or not shown. Hits are enriched below; roughly 4.2% of the tested compounds scored in any of these assays.

SMILES	hgDAF12 agonist	DAX1 StAR inh	hcDAF12 agonist	SMARCA2 activ	ssDAF12 agonist	DAX1 conf	SF1 mutant ctr
O=C(CN1CCCc2ccccc21)N/N=C/c1ccccc1O	-2	0	2	-2	-1	.	.
CCCCNC(=O)C[C@@H]1C[C@@]2(C(=O)OCC)CCCC=C2N(CCc2ccc(OC)c(OC)c2)C1=O	-2	5.2*	-1	7	-2	1	-1
C=C(C)C1CC=C(C)/C(=N/NC(=O)c2cccs2)C1 (stereo unspecified)	6	0	-1	2	0	.	.
O=C(Nc1ccc(Cl)cc1)OC[C@@H]1CSCCS(=O)(=O)N1	1	5.0*	0	1	0	2	0
CN1OC[C@@H]2CN[C@H](c3ccc(-c4ccc(C#N)cc4)cc3)C[C@@H]21	12*	5.4*	3	3	1	14*	8.1*
c1csc(-c2nc3ccccc3s2)c1	7	0	2	0	-1	.	.
N#Cc1ccccc1N1CCN(C(=O)C2CCN(c3ncnc4c3sc3cccc(F)c34)CC2)CC1	-9	-4	-5	-7	-2	.	.
C[C@@H]1CNC(=O)c2c(C(=O)N(C)Cc3ccccc3)ncn21	3	0	1	-5	0	.	.
Cc1ccnc2nc(C(=O)Nc3ccc4c(c3)OCO4)nn12	9	4.6*	3	3	0	8.9*	5.2*
COc1cc(OC)cc(C(=O)Oc2c(CN3CCOCC3)cc(Cl)c3cccnc23)c1	0	0	-1	-2	-2	.	.
Fc1ccc(-c2nc3ccc(Br)cn3c2Cc2ccsc2)cc1	9	2	4	1	-1	.	.
CC(=O)c1sc(NC(=O)c2cccs2)nc1C	2	0	-1	1	-1	.	.
COC(=O)[C@]1(Cc2ccccc2)N[C@H](CN(C)C(=O)Nc2ccc(C(F)(F)F)cc2)[C@@H]2C(=O)N(Cc3ccccc3)C(=O)[C@@H]21	1	3	2	-6	-1	.	.
COc1ccccc1CC(=O)NCCN1C(=O)C2C3C=CC(C3)C2C1=O (stereo unspecified)	2	1	-3	-3	-1	.	.
C[C@H](O)[C@@H]1C(=O)N2CCc3c([nH]c4ccccc34)[C@@H]2C[C@@H]1N(C)Cc1ccc(Cl)cc1	3	6.2*	1	0	-1	1	0
Cc1ccc(NC(=O)N2CC(C)OC(C)C2)cc1[N+](=O)[O-] (stereo unspecified)	4	0	2	-2	0	.	.
CC(C)C[C@@H](CN1CCC[C@@H]1CN1C(=S)NC[C@@H]1Cc1ccc(O)cc1)N1C[C@H](Cc2ccc(O)cc2)N(CCc2ccccc2)C1=S	-1	4.7*	0	-3	-2	-1	1
CCN(c1ccc(OCC(=O)OCC(=O)c2c(N)n(C)c(=O)n(C)c2=O)cc1)S(=O)(=O)c1ccccc1	-1	5.2*	-1	-3	-1	2	2
C/C(=N/NC(=O)c1ccoc1C)c1ccc(NC(=O)C2CCCC2)cc1	15*	6.1*	6.0*	2	0	5.3*	4.2*
CCCCC(=O)Nc1cccc(-c2cn3ccccc3n2)c1	8	2	2	2	-1	.	.
CCOC(=O)N1CCN(C(=O)C[C@H]2C[C@@]3(C(=O)OC)C(=C[C@H](COCc4ccccc4)O[C@@H]3C)N(CCc3ccc(OC)c(OC)c3)C2=O)CC1	-1	1	-3	-3	-2	.	.
NC(=O)c1cc2ccc(O)cc2oc1=NCc1ccccc1	6	1	2	1	-1	.	.
CCCOC1CCCN(C(=O)c2cc(COc3c(F)cccc3F)on2)C1 (stereo unspecified)	10	4.5*	3	5	0	4.4*	5.5*
CCOc1ccc(C(=O)O/N=C(\N)c2ccccn2)cc1OCC	12*	6.3*	2	7	0	3	4.5*
